In PubChem BioAssay (NCI) one finds growth inhibition data, which are given here for 21 compounds.

Assay [1] is described as follows: NCI Yeast Anticancer Drug Screen. Data for the rad50 strain (AID 155).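 Note: 0% = growth of vehicle-only cultures of the same strain.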 The note with it: S. cerevisiae rad50 strain growth inhibition, hits give high values; at 50.0 µM unless noted. The method, boiled down:
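Relative growth inhibition (compound vs vehicle) was measured in yeast with a defined repair-gene alteration.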

A short description of assay [2]: NCI Yeast Anticancer Drug Screen. Data for the mec2-1 strain (AID 157). The note with it: S. cerevisiae mec2-1 strain, hits give high values; at 50.0 µM unless noted. The procedure, abridged:
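Test agents were screened against the mec2-1 yeast strain, with defined DNA repair or cell cycle alteration. Growth was scored as inhibition against vehicle-only controls.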

Assay [3] is described as follows: NCI Yeast Anticancer Drug Screen. Data for the sgs1 mgt1 strain (AID 161).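 Note: 0% = growth of cultures given vehicle only.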 Conditions: S. cerevisiae sgs1 mgt1 strain, hits give high values; at 50.0 µM unless noted. The method, boiled down: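 Read-out: growth inhibition vs vehicle controls. Cells: mutant yeast strain deficient in DNA damage repair.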
Assay [4] is described as follows: NCI Yeast Anticancer Drug Screen. Data for the cln2 rad14 strain (AID 165).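 Note: 0% = growth equal to vehicle treated cultures.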 The note with it: S. cerevisiae cln2 rad14 strain, hits give high values; at 50.0 µM unless noted. The method, boiled down:
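Growth of compound-exposed yeast (cln2 rad14 genotype) measured and expressed as inhibition relative to vehicle.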

A short description of assay [5]: NCI Yeast Anticancer Drug Screen. Data for the bub3 strain (AID 167). The note with it: S. cerevisiae bub3 mutant strain, hits give high values; at 50.0 µM unless noted. The procedure, abridged: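 Screening used yeast with an engineered genetic alteration affecting cell cycle control. Compound-exposed cultures were compared with vehicle cultures, and reduced growth was taken as inhibition.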

The nature of assay [6]: NCI Yeast Anticancer Drug Screen. Data for the mlh1 rad18 strain (AID 175). The note with it: S. cerevisiae mlh1 rad18 strain growth inhibition, hits give high values; at 50.0 µM unless noted. The procedure, abridged: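 In this whole-cell yeast screen, a strain with altered DNA damage repair is challenged with compound, and its growth is measured against matched vehicle-treated controls.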

Values joined by “and” are separate entries in the source; they are usually repeats but may differ in a detail not shown here. Identical values can stand only once. Compounds without any hit were thinned out: in the full panel of roughly 79,000, 15% have a hit. Values without a mark were called inactive. Active and inactive are the calls of the source. Cut-off read from the data, not from the text of the source: active = growth inhibition above about 70%; inactive = the rest.

For the compound `CC(=O)CC(=O)Nc1ccc2ccccc2c1`, the growth inhibition in assay [1] was -1.9%; in assay [2] it was -12%; in assay [3] it was -8.3%; in assay [4], -36.4%; in assay [5] it was -37.9%; in assay [6], -14.6%.
Take `CC(=O)c1cc2c(cc1O)oc1c(C)ccc(C)c12`: the growth inhibition in assay [1] is 20.8%; in assay [2], -3.4%; in assay [3] it was 5.55%; in assay [4], 18.2%; in assay [5], -29.7%; in assay [6], -13.8%.
With `CCOC(=O)C1=C(O)c2ccccc2C(=O)C1=O`, the growth inhibition in assay [1] is 7.35%; in assay [2], 3.8%; in assay [3] it was 21.6%; in assay [4], 11.3%; in assay [5], 13.2%; in assay [6], 8.95%.
As to `S=c1nc2ccccn2c(=S)n1-c1ccccn1`, the growth inhibition was 33.6% in assay [1]; 23.9% in assay [2]; 27.4% in assay [3]; 0.5% in assay [4]; 24.5% in assay [5]; 57.9% in assay [6].
With `COc1cc2c[n+](C)c3c4cc(OC)c(OC)cc4c(OCc4ccccc4)cc3c2cc1OC`, the growth inhibition in assay [1] was 86% (active); in assay [2], 89.8% (active); in assay [3] it was 88.1% (active); in assay [4] it was 88.7% (active); in assay [5], 87.5% (active); in assay [6] it was 91.2% (active).
Take `CCN1CCC(O)C1` (stereo unspecified): the growth inhibition in assay [1] was 18.6%; in assay [2] it was -0.1%; in assay [3], 19.2%; in assay [4], 14.2%; in assay [5] it was 26%; in assay [6] it was 30.9%.
Turning to `N#CC(C#N)=C1SC(=Nc2ccccc2)C(=Nc2ccccc2)N1c1ccccc1`, the growth inhibition in assay [1] is 11.6%; in assay [2] it was 6.05%; in assay [3], 19.2%; in assay [4] it was 7.1%; in assay [5], 21.6%; in assay [6], 16.4%.
Consider `COc1ccc(CCNS(=O)(=O)c2c(C)c(C)c(C)c(C)c2C)cc1OC`, for which the growth inhibition was -2.2% in assay [1]; -20.6% in assay [2]; 5.1% in assay [3]; 21.1% in assay [4]; 21.2% in assay [5]; 6.8% in assay [6].
As for `Clc1ccc(/C=C/c2nc(Cl)c(-c3ccc(Cl)cc3)c(Cl)n2)cc1`, the growth inhibition was -15.2% in assay [1]; -18.8% in assay [2]; -3.1% in assay [3]; 14.3% in assay [4]; -23.8% in assay [5]; 5.3% in assay [6].
With `COC(=O)c1cc(Br)cc(Br)c1N`, the growth inhibition in assay [1] was 26.1%; in assay [2], -12.9%; in assay [3], 0.3%; in assay [4] it was -35.1%; in assay [5], 3.6%; in assay [6], 32.4%.
For the compound `O=C(N/N=C/c1ccc(O)cc1)C(c1ccccc1)N1CCCCC1` (stereo unspecified), the growth inhibition in assay [1] was 5.85%; in assay [2], -7.05%; in assay [3] it was -7.4%; in assay [4], -18.8%; in assay [5], 3.05%; in assay [6], -5.3%.
Take `O=C1OC(c2ccccc2)=C2CCC3CCCCN1C23` (stereo unspecified): the growth inhibition was -2.15% in assay [1]; -29.7% in assay [2]; 12.8% in assay [3]; 23.4% in assay [4]; 34.6% in assay [5]; 9.25% in assay [6].
Take `NCC(=O)NC(Cc1c[nH]c2ccccc12)C(=O)O` (stereo unspecified): the growth inhibition in assay [1] is 7.85% and -4.8%; in assay [2] it was -4.65% and 1.4%; in assay [3], 7.45% and -7.4%; in assay [4] it was -0.8% and 13.8%; in assay [5], 26.8% and -10%; in assay [6], -0.75% and -5.4%.
Take `CCCCCCCCCCCCCCCCCC(=O)N/N=C/c1cc(C(C)(C)C)c(O)c(C(C)(C)C)c1`: the growth inhibition in assay [1] was -32.6%; in assay [2] it was 13.7%; in assay [3], -14.1%; in assay [4], -35.2%; in assay [5] it was -1.1%; in assay [6] it was 2.45%.
Turning to `CC(=O)NNC(=O)C(N)Cc1ccc(O)cc1` (stereo unspecified), the growth inhibition is 13.5% in assay [1]; 23.1% in assay [2]; 40.5% in assay [3]; 12.2% in assay [4]; 2.95% in assay [5]; 14.8% in assay [6].
Regarding `C=CC(=O)OCCOCCCC`, the growth inhibition was 8.75% in assay [1]; 5.4% in assay [2]; -4.7% in assay [3]; -21.9% in assay [4]; -15.1% in assay [5]; 4.85% in assay [6].
For `COC(=O)CCC(=O)Nc1cc(C)ccc1C`, the growth inhibition in assay [1] is -6.3%; in assay [2], -19.9%; in assay [3] it was -7.6%; in assay [4], 4.5%; in assay [5], -2.25%; in assay [6], -12.2%.
With `CC(C)=C(Nc1ccccc1)NC(C)C`, the growth inhibition in assay [1] is 47.4%; in assay [2], -19.1%; in assay [3] it was -28.4%; in assay [4], -16.2%; in assay [5], -40.6%; in assay [6] it was -3.15%.
In the case of `CN(Cc1cc(Br)cc(Br)c1O)Cc1c(O)ccc2ccccc12`, the growth inhibition is 98.8% (active) in assay [1]; 98.8% (active) in assay [2]; 98.8% (active) in assay [3]; 97.3% (active) in assay [4]; 98.2% (active) in assay [5]; 98.8% (active) in assay [6].
Regarding `CC(C)(C)C(=O)OCC1CCC(n2cnc3c(=O)[nH]c(N)nc32)O1` (stereo unspecified), the growth inhibition in assay [1] is 34.3%; in assay [2], 2.3%; in assay [3], -3.65%; in assay [4], 3.05%; in assay [5], -2.25%; in assay [6] it was 25.7%.
Turning to `COc1ccc(CNC(=O)CC(C)=O)cc1`, the growth inhibition in assay [1] was -6.7%; in assay [2], -17.5%; in assay [3] it was 3.35%; in assay [4], 7.25%; in assay [5] it was 13%; in assay [6] it was 0.95%.
